Residue numbers refer to the chain shown, from its start. Whole data set: some 5,800 sequences, median “enrichment r” near 0.68, cut for the highest 2% near 11. Only a selection was taken, and the highest values are over-represented in it overall.
T1: UNK ZnF1-6 (called full-length) (human, UniProt Q9C0B0 30-357)
T1 sequence: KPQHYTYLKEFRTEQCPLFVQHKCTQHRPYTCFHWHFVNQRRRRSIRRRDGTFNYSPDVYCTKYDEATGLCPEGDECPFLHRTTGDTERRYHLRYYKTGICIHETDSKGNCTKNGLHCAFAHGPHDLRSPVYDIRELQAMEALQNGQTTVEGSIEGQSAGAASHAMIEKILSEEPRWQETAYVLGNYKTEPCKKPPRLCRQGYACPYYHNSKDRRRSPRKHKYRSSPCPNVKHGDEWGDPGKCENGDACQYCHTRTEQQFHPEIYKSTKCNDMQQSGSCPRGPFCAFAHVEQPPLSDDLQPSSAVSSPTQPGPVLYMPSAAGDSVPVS

B1: chr17:15565482:15566353:-|three_prime_utr|ENSG00000241322|control|control|control (ssRNA)
RNA: GGGAGUUCUACAGUCCGACGAUCCACCCAAAGAAAAAGUCUUGGAAAAUCCCUAUGUCACCUGACCAAUUCCUCCUGACUGUUAGCGCCCUGCAGCACGCCCGUAAUUCCGGGGAAUUUGCCUAUCCCUGUAGGCCCCAAACACAACAGAGGAUUGAGCAUCA
B2: chr16:58599380:58599482:-|5pUTR|ENSG00000125107|unk|FALSE|unique (ssRNA)
RNA: GGGAGUUCUACAGUCCGACGAUCCAGAACAGAGUAAGACCCCUGGUAAAGAAGAACUGAAGAUAUUAUACAGAUACCAGAUAUAGCCUAAUUACAAAGAAAGCAUUAACCUGCCUCUGAGGUGACUAAAGGGGAAUAAUGGUGCAACAGAGGAUUGAGCAUCA
B3: chr12:108645191:108645284:-|3pUTR|ENSG00000110880|msi1_unk|total|mutant (ssRNA)
RNA: GGGAGUUCUACAGUCCGACGAUCUCUUUUUUUUUUUUUUUUUUUAAGCCAUGACAUCCCAGAAGAGGACAGUGAAUUACUCCCCGGUCGGCUCUUACCGAGUGGCCACCGUGUUCUGUCAAAACACUUGCUUCCAUUUUCAGACAACAGAGGAUUGAGCAUCA
B4: chr8:23842113:23842214:-|3pUTR|ENSG00000159167|msi1|total|mutant (ssRNA)
RNA: GGGAGUUCUACAGUCCGACGAUCACUUCCGACAUUUUUGUGCCAUUAUAUUUGCAUUAUGUAUUUAUAAUUUAAAUGAUAUUCCGGUUUUUGGCUGAGUACUGGAAUAAACAGUGAGCAUAUCUGGUAUAUGUCAUUAUUUAUCAACAGAGGAUUGAGCAUCA
B5: chr1:202941098:202941199:-|3pUTR|ENSG00000159346|msi1_unk|total|mutant (ssRNA)
RNA: GGGAGUUCUACAGUCCGACGAUCCCUCCCUUACCCCCAUCCUUAACUUUGUAUCCUGGCUUAUAACAGGCCAUCCAUUUUUGCCGCACACUUUUCAAAAACAAUUAUAUACCCUGGUCCCAUCUUUCCCGGGCCUGGAUCUGCCAACAGAGGAUUGAGCAUCA
B6: chr9:74692981:74693082:+|3pUTR|ENSG00000198963|unk|total|mutant (ssRNA)
RNA: GGGAGUUCUACAGUCCGACGAUCUUUUAUAUUACUUCCGAAUGUAACCGGUUUUUGUCCUUAUUUUAUGUCCUGUAAAUUAUCCGUUCAAUACUGUCCGCAUUCCCGGAUAAUGCACACAUGAUUUCUGAAUGUUUUCUGUAACAACAGAGGAUUGAGCAUCA
B7: chr6:149889094:149889339:-|three_prime_utr|ENSG00000164520|control|control|control (ssRNA)
RNA: GGGAGUUCUACAGUCCGACGAUCGGCAGCUCCCUUUAAAGGUCAAAAGCCUUCCCUGUGUGGGUGUCAGUGUGUGUGUGCGAUAGAAAAUUUGAUUGACUUCUCCGUGGGCUUCCUGUCUGGAGAGUCAGUGAUGGCUAUAAGCAACAGAGGAUUGAGCAUCA
B8: ENSG00000198589:be:win_1801|CDS|ENSG00000198589|bound_else_gene|NA|bound_elsewhere_windowed (ssRNA)
RNA: GGGAGUUCUACAGUCCGACGAUCACAGUCAACAUAUAUAACACCAUUCGGAGAGUUGGAACAGUGCUUCUCAUCAUGCACACGCUGAAGUACUACUACUGGGCAGUGAAUCCUCAGGAUCGAAGUGGUAUCACCCCAAAAGGACAACAGAGGAUUGAGCAUCA
B9: chr21:18281039:18281221:-|CDS|ENSG00000154646|control|control|control (ssRNA)
RNA: GGGAGUUCUACAGUCCGACGAUCACCUCUCCUCAAACAGUCCCUCGAUUAAUAGAUGAAAUUGUCAUAAACCCUCAUUACAAUAGGCGAAGAAAGGACAACGACAUUGCCAUGAUGCAUCUGGAAUUUAAAGUGAAUUACACACAACAGAGGAUUGAGCAUCA
B10: ENSG00000198589:be:win_6551|CDS|ENSG00000198589|bound_else_gene|NA|bound_elsewhere_windowed (ssRNA)
RNA: GGGAGUUCUACAGUCCGACGAUCGACGUAUUUCAUUAGCUAGUCCACGUCAGCUUUUUAAGGCUUCUAAUAUGACCCAGCGAUGGCAACACAGAGAGAUAUCUAAUUUUGAGUACUUGAUGUUUCUCAACACGAUAGCAGGACCAACAGAGGAUUGAGCAUCA
B11: chr20:53567570:53567671:-|3pUTR|ENSG00000171940|unk|FALSE|unique (ssRNA)
RNA: GGGAGUUCUACAGUCCGACGAUCUCACAAGCUGAGCCAUAUGUACAUAAUCUAGAUUUUGUUUUCAUAGUUUUGCACUUUUAUAGCCUAUUUUUGAAGAUUAACACAUUUGCAAGAUGAUUGACUCAAUCUUUGCCUAAUCCACAACAGAGGAUUGAGCAUCA
B12: chr16:57253408:57253449:+|3pUTR|ENSG00000102931|msi1_unk|FALSE|overlapping (ssRNA)
RNA: GGGAGUUCUACAGUCCGACGAUCUGUGUGGUAGAUUACUUAUCAGAAAACAUAUAUGUCAUCUCUAGAACGAAGAAAAAGCAUAGUAGUUCAAUUCCCAGUGUGUCCCUUUGAUUUUUUUUUUUUAAUAGUAAAAAUAAGAAUCAACAGAGGAUUGAGCAUCA
B13: chr12:76029359:76029534:-|3pUTR|ENSG00000139289|msi1|FALSE|unique (ssRNA)
RNA: GGGAGUUCUACAGUCCGACGAUCAGAAGUUUAAAAAGCUAAAAGUUAAAAAUGGUGUAAUUAUGAAAAUCUAACACUCAAGAUAGUUUCUAAAAGGAAAUCAGUAGUUAAGGAUACCUGAUUUCAAAAUAUUUAAAGCAUAACCAACAGAGGAUUGAGCAUCA
B14: chr14:103503186:103503248:+|CDS_3pUTR|ENSG00000075413|msi1_unk|FALSE|overlapping (ssRNA)
RNA: GGGAGUUCUACAGUCCGACGAUCUGCUUCCAAAAUUGCCAAUGAGCUAAAGCUGUAACCCAGUGAUUAUGAUGUAAAUUAAGUAGCAAUUAAAGUGUUUUCCUGAACACUGAUGGAAAUGUAUAGAAUAAUAUUUAGGCAAUACAACAGAGGAUUGAGCAUCA
B15: chr12:98549714:98549829:+|3pUTR|ENSG00000120802|unk|FALSE|unique (ssRNA)
RNA: GGGAGUUCUACAGUCCGACGAUCGAAGAUGUAUAUUUAGACCAGCACACAAUUUUGAUUUCAAUUAGCCUUAUUCUAAUAUUUAGCUUUUAGAUCUUUCAUACACAUUUUCACGUACUUUGCAAUUGAGACCAGAAAGACUUGCAACAGAGGAUUGAGCAUCA
B16: ENSG00000136451:be:win_1001|CDS|ENSG00000136451|bound_else_gene|NA|bound_elsewhere_windowed (ssRNA)
RNA: GGGAGUUCUACAGUCCGACGAUCACCAAAAGCAGCAGCAGCAGCAGCAGCAGCAGCAGCAGCAGCAGCAACAACAACAACAACAACAUGUGACAAGCUGGCCAGGGAAGCAAGUAGAAACACUGAGACUGUGGGAAGAAGCUGCAACAGAGGAUUGAGCAUCA
B17: chr2:206311781:206311882:+|3pUTR|ENSG00000204186|unk|total|mutant (ssRNA)
RNA: GGGAGUUCUACAGUCCGACGAUCCCGUGUUCCGAGUCCUUUCAUUUUAAGAUUCAGAAACAGCCUUUGUCCAACAUUUUCUGCCGAAGAACUUCAUCUUAAUUUAUGUCACAAAAUAAUUCCGCACCGUAUACCGAAUUUUGUCAACAGAGGAUUGAGCAUCA
B18: chr5:52955293:52955406:+|3pUTR|ENSG00000213949|unk|total|mutant (ssRNA)
RNA: GGGAGUUCUACAGUCCGACGAUCUACCAACCAGUGUGAGCUGACUUCAGCACACCACUGAGACAGAUUACACGACCGACAGACCGACCGACCGACCGACCGACCGACCGACCGACCGACCGACCGAUAUUGACCGAGAACAUGCAACAGAGGAUUGAGCAUCA
B19: chr5:52955293:52955406:+|3pUTR|ENSG00000213949|unk|FALSE|unique (ssRNA)
RNA: GGGAGUUCUACAGUCCGACGAUCUACCAACCAGUGUGAGCUGACUUCAGCACACCACUGAGACAGAUUACACGAUAGACAGAUAGAUAGAUAGAUAGAUAGAUAGAUAGAUAGAUAGAUAGAUAGAUAUUGAUAGAGAACAUGCAACAGAGGAUUGAGCAUCA
B20: chr11:74334375:74334476:-|3pUTR|ENSG00000165434|msi1|FALSE|unique (ssRNA)
RNA: GGGAGUUCUACAGUCCGACGAUCUUUUUGUUUUAUUUUUAAAAUGUGUAAAACAUCUUUUGUUUUAUAUGCUUUUAAGAAUGUAGAUUGUAAUUUAGGAAAUGGCAUAUAUUCUGCAAAGUGGUAUAAUGUUGUAUAUAUGAACAACAGAGGAUUGAGCAUCA
B21: chr2:206311781:206311882:+|3pUTR|ENSG00000204186|unk|FALSE|unique (ssRNA)
RNA: B17 RNA with C24U, C25A, C31U, C32A, C83U, C84A, C121U, C122A, C133U, C134A

What follows are binders tested against T1, UNK ZnF1-6 (called full-length) (assay: nsRBNS (natural sequence RNA bind-n-seq); RBNS binding buffer (assumed for nsRBNS): 25 mM Tris pH 7.5, 150 mM KCl, 3 mM MgCl2, 0.01% Triton X-100, 500 ug/ml BSA, 20 U/ml SUPERase-In, 4 C; UNK is unkempt and MSI1 is Musashi-1; names of the RNAs are library labels; protein concentration not given here; high values mean tight binding).

With B1 as the binder, how does the binding signal read?
The binding signal was 0.988 enrichment R.

With B2 as the binder, how does the binding signal read?
The binding signal was 0.956 enrichment R.

With B3 as the binder, how does the binding signal read?
Its binding signal is 4.25 enrichment R.

With B4 as the binder, how does the binding signal read?
The binding signal was 0.575 enrichment R.

For B5, which binding signal is on record?
The binding signal was 2.09 enrichment R.

How did the binding signal turn out when B6 was run?
The binding signal was 0.468 enrichment R.

With B7 as the binder, how does the binding signal read?
The binding signal was 0.908 enrichment R.

How did the binding signal turn out when B8 was run?
The binding signal was 0.542 enrichment R.

Which binding signal does the source give for B9 here?
The binding signal was 0.684 enrichment R.

For B10, which binding signal is on record?
The binding signal was 0.548 enrichment R.

With B11 as the binder, how does the binding signal read?
The binding signal was 3.86 enrichment R.

For B12, which binding signal is on record?
The binding signal was 1.9 enrichment R.

How did the binding signal turn out when B13 was run?
Its binding signal is 1.92 enrichment R.

B14 was tested. Which binding signal did it give?
Its binding signal is 11.1 enrichment R.

B15 was tested. Which binding signal did it give?
The binding signal was 32.9 enrichment R.

With B16 as the binder, how does the binding signal read?
The binding signal was 0.905 enrichment R.

Which binding signal does the source give for B17 here?
Its binding signal is 0.453 enrichment R.

B18 was tested. Which binding signal did it give?
The binding signal was 0.427 enrichment R.

With B19 as the binder, how does the binding signal read?
The binding signal was 24.7 enrichment R.

For B20, which binding signal is on record?
The binding signal was 3.22 enrichment R.

B21 was tested. Which binding signal did it give?
The binding signal was 11.6 enrichment R.

Reference: paper PMC12136788
